Laboratory results published in PubChem BioAssay AID1259418 (Broad Institute, 2018).
About 840 (25%) of roughly 3,400 compounds were called active. Roughly 11% stayed inconclusive and do not appear here. A selection follows. Results with a measured potency or affinity are listed apart. Values without a mark were called inactive.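 The calls were made as follows: active = fitted half-maximal concentration of signal decrease at or below twice the sample's top tested concentration; inconclusive = flat curve between -70 and -30 percent, or poor fit; inactive = flat within 30 percent, signal rise, or potency above limit.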

test: inhibitors of Toxoplasma growth in IFN-γ-primed HeLa – cell-based, ME49Luc, luciferase, 72 h, dose response (AID 1259418); conditions: T. gondii ME49Luc in IFN-y HeLa, hits give low values, -100% = high-dose IFN-γ control wells; at 19.5 µM unless noted

Point of comparison: `COc1ccc(-c2nc(NCCCN(Cc3ccco3)C3CCCC3)c3ccccc3n2)cc1`, max activity -19.2% [at 5 µM]. Against it:
- COc1ccc(S(=O)(=O)N2CCC[C@@H]2C(=O)NCCc2csc(C)n2)cc1 — higher, -6.98% [at 5 µM]
- COc1ccc(-c2nc(Nc3ccc(C(C)C)cc3)c3ccccc3n2)cc1 — higher, 12% [at 5 µM]
- CN(C)C(=O)c1cccc(-c2ccc3c(c2)[C@H]2[C@H](CCN2C(=O)Cc2ccccc2)[C@@H](CO)N3)c1 — higher, 24.7% [at 5 µM]
- CCOc1ccc(C(=O)N2CCC3(CC2)Nc2cc(F)ccc2-n2cccc23)cc1 — higher, -6.53% [at 5 µM]
- Cc1ccc(-c2coc(-c3ccc(NC(=O)Nc4cc(F)ccc4F)cc3)n2)c(C)c1 — higher, -9.54% [at 5 µM]
- COc1ccc(-c2nc(N(CCN(C)C)Cc3ccccc3)c3ccccc3n2)cc1 — lower, -20.1% [at 5 µM]

Point of comparison: `COc1ccc(-c2nc(N(Cc3ccco3)C3CCCCC3)c3ccccc3n2)cc1`, max activity -11.5% [at 2.6 µM]. Against it:
- CCc1ccccc1NC(=O)COc1nc(C)nc2ccccc12 — lower, -12.9% [at 2.6 µM]
- COc1ccc(CN2CCc3nc(SCc4nc(-c5ccccc5)oc4C)[nH]c(=O)c3C2)cc1 — lower, -18.7% [at 2.6 µM]
- COCCCN1CCc2nc(SCc3nc(-c4ccccc4)oc3C)[nH]c(=O)c2C1 — higher, 21% [at 2.6 µM]
- Cc1cc(C(F)(F)F)nn1CC(=O)N1CCCC1c1cc(C(C)C)no1 (stereo unspecified) — higher, 16% [at 2.6 µM]

Point of comparison: `O=C(CC1N=C2c3ccccc3N=C(SCc3cccc(F)c3)N2C1=O)NCc1ccc2c(c1)OCO2` (stereo unspecified), max activity 67.4%. Against it:
- COCCNC(=O)C1(C)CCC(=O)N1CCc1c[nH]c2ccccc12 (stereo unspecified) — lower, 3.62%
- Cc1cccc(CN2CCC3(CC2)N=C(c2cccc(F)c2)C(=O)N3)c1 — lower, -7.22%
- Cc1cccc(-c2noc(-c3nnn(Cc4nc(-c5cccc(Cl)c5)oc4C)c3C)n2)c1 — lower, 60.4%
- CCN1CC(C(=O)O)CN2CCN(C(=O)c3ccncc3F)CC2C1 (stereo unspecified) — lower, 5.55%
- O=C(NCCc1csc(-c2ccccc2)n1)[C@H]1CSCN1C(=O)c1cccc(F)c1 — lower, -24.5%
- Cc1nc2ccccc2n1CC(O)Cn1c2ccccc2c2ccccc21 (stereo unspecified) — lower, 28.9%
- COc1ccc(CN2CCC3(CC(n4cnnc4)CO3)C2)cc1 (stereo unspecified) — lower, 33.5%
- CCN(CCN(C)C)c1nc(-c2ccc(OC)cc2)nc2ccccc12 — lower, -29.5%
- COc1ccc(-c2nc(N(C)c3ccc(F)cc3)c3ccccc3n2)cc1 — lower, 36%
- NC(=O)C1(N2CCCCC2)CCN(c2ccc(NC(=O)c3cccc(Cl)c3)cc2C(=O)O)CC1 — lower, 1%

Point of comparison: `Cc1cccc(OCC(=O)N2CCC3(CC2)Nc2ccc(C)c(C)c2-n2cccc23)c1`, max activity 8.26% [at 0.16 µM]. Against it:
- O=C(NCCc1csc(-c2ccccc2)n1)[C@H]1CCCN1C(=O)c1ccco1 — lower, -10.6% [at 0.16 µM]
- O=C(COc1ccc(Cl)cc1)N1CCC2(CC1)Nc1cc(F)ccc1-n1cccc12 — higher, 9.43% [at 0.16 µM]
- CCOc1ccc(NC(=O)Nc2ccc(-c3nc(-c4ccc(C)cc4C)co3)cc2)cc1 — higher, 21.2% [at 0.16 µM]
- COc1cccc(CC(=O)N2CCC[C@@H]2C(=O)NCCc2csc(-c3ccccc3)n2)c1 — higher, 18.6% [at 0.16 µM]

Point of comparison: `CN(C)c1ccc(-c2nc3c([nH]2)c(=O)n(C)c(=O)n3C)cc1`, max activity 17.3% [at 10 µM]. Against it:
- Cc1ccc(S(=O)(=O)N2CC[C@@H]3[C@H]2c2cc(-c4cccc(C(=O)N(C)C)c4)ccc2N[C@@H]3CO)cc1 — higher, 21.6% [at 10 µM]
- O=C(Cc1ccccc1)N1CC[C@H]2[C@H](CO)Nc3ccc(C4=CCCCC4)cc3[C@H]21 — higher, 30.4% [at 10 µM]
- COc1ccccc1NC(=O)N1CCCCN2[C@H](CO)[C@@H](c3ccc(-c4cccc(C#N)c4)cc3)[C@H]2C1 — higher, 24.8% [at 10 µM]
- N#Cc1cccc(-c2ccc([C@H]3[C@H]4CN(Cc5ccccc5F)CCCCN4[C@H]3CO)cc2)c1 — higher, 26.6% [at 10 µM]
- COc1ccc(NC(=O)CN2CCC3(CC2)N=C(c2cccc(F)c2)C(=O)N3)cc1OC — higher, 28.6% [at 10 µM]
- Cc1ccc(-c2coc(-c3ccc(NC(=O)Nc4ccc(C)c(F)c4)cc3)n2)cc1 — higher, 19.5% [at 10 µM]

`COc1ccccc1-c1ccc2c(c1)[C@H]1[C@H](CCN1Cc1ccccc1F)[C@@H](CO)N2` gave a max activity of 11.2% [at 1.2 µM].

Point of comparison: `CN(c1nc(-c2ccc(Cl)cc2)nc2ccccc12)C1CCCCC1`, max activity 11.9% [at 0.68 µM]. Against it:
- O=C(COc1ccc(Cl)cc1)N1CCC2(CC1)Nc1ccc(Cl)cc1-n1cccc12 — lower, 3.74% [at 0.68 µM]

Point of comparison: `Cc1ccc(C2=NC3(CCN(CC(=O)Nc4ccccc4C(F)(F)F)CC3)NC2=O)cc1`, max activity -14.3% [at 0.35 µM]. Against it:
- O=C(COc1ccccc1)N1CCC2(CC1)Nc1ccc(Cl)cc1-n1cccc12 — higher, 8.01% [at 0.35 µM]
- Cc1cccc(Cn2c(CN3CCC(C(=O)N4CCCC4)CC3)cc3ccccc32)c1 — higher, -9.03% [at 0.35 µM]
- COc1ccccc1CN1CCc2nc(SCc3nc(-c4cccc(C)c4)oc3C)[nH]c(=O)c2C1 — higher, 14.5% [at 0.35 µM]
- CCCCN(Cc1ccco1)c1nc(-c2ccc(OC)cc2)nc2ccccc12 — higher, 14.7% [at 0.35 µM]
- CCCN(CCC)c1nc(-c2ccc(OC)cc2)nc2ccccc12 — higher, -8.92% [at 0.35 µM]
- Cc1ccc2c(c1C)-n1cccc1C1(CCN(C(=O)c3ccc(Br)o3)CC1)N2 — higher, 9.35% [at 0.35 µM]

`CCc1ccc2c(c1)cc(S(=O)(=O)c1ccccc1)c(=O)n2CC(=O)NC1CCCCC1` showed a max activity of -12.7% [at 1.35 µM].
